Potency data for 40 compounds are collected here from PubChem BioAssay (Tox21).

Records with an inconclusive call do not appear. Where a call stands in place of a potency, no number is given. The source made the active and inactive calls. Calls come from the whole dose curve.

The assay in a line: qHTS assay to identify small molecule agonists of the NFkB signaling pathway - cell viability counter screen (AID 1159515). Note: nearly all actives have a fitted effect of over 55% in size. To be noted: NFkB-bla ME-180 viability, CellTiter-Glo luminescence, 5 h; series mostly up to 61 µM. The source says: National Center for Advancing Translational Sciences [NCATS]
NIH Chemical Genomics Center [NCGC]
U.S. Environmental Protection Agency [EPA]
National Institutes of Environmental Health Sciences [NIEHS]
National Toxicology Program [NTP]
U.S. Food and Drug Administration [FDA]
Transcription factors and their stimulated target gene expression play pivotal roles across many cellular processes including responses to environmental stimuli. Proper regulation of associated pathways is critical to maintain cell health and function. Constitutive activation of transcription factor pathways has been implicated in tumors as it may block cellular functions such as apoptosis and lead to invasion and metastasis. One important transcription factor that stimulates gene expression in response to cytokines, UV radiation, and other stimuli is nuclear factor-kappa B (NFkB). To measure activation of the NFkB pathway, the CellSensor NFkB-bla ME-180 cell line (Life Technologies, Carlsbad, CA) that stably expresses beta-lactamase reporter gene under the regulation of a NF-kB response element was used. This assay allows measurement of the NFkB pathway activity induced by compounds in a ME-180 cell line. This system quantitates NF-kB activity using a FRET-based assay system where beta-lactamase expression disrupts FRET, allowing for fluorescent measurement of activity. This cell line has been used to screen the Tox21 10K compound library and to identify compounds that induce the NFkB pathway activity. The cytotoxicity of the Tox21 compound library against the NFkB-bla ME-180 cell line was tested in parallel by measuring cell viability using the CellTiter-Glo assay in the same wells.
Tox21 Assay Protocol Summary:
NFkB-bla ME-180 cells were dispensed at 2,000 cells/6 uL of assay medium per well into black wall/clear-bottom 1536-well plates using a Multidrop Combi (ThermoFisher Scientific, Waltham, MA) dispenser. After the assay plates were incubated at 37 C and 5% CO2 for an overnight, 23 nL of compounds dissolved in DMSO, positive controls or DMSO only was transferred to the assay plate by a Pintool station (Kalypsys, San Diego, CA). The assay plates were incubated at 37 C and 5% CO2 for 5 hr. One uL of LiveBLAzer B/G FRET substrate (Life Technologies) was added using a Flying Reagent Dispenser (Aurora Discovery, San Diego, CA) and the plates were incubated at room temperature for 1.5 hr. Fluorescence intensity (405 nm excitation, 460 nm and 530 nm emissions) was measured using an Envision plate reader (PerkinElmer, Shelton, CT). For cytotoxicity, 3 ul/well of CellTiter-Glo reagent was added into the assay plates using an FRD. After 30 min incubation at room temperature, the luminescence intensity was measured using a ViewLux plate reader (PerkinElmer).
As for `CCOc1ccc(NC(=O)CC(C)=O)cc1`, the Potency result was “inactive”.

`CC(=O)N(O)CCCCCNC(=O)CCC(=O)N(O)CCCCCNC(=O)CCC(=O)N(O)CCCCCN`: the Potency result is “inactive”.

In the case of `O=C(NN1CCCC1)NS(=O)(=O)c1ccc(Cl)cc1`, the Potency entry is “inactive”.

As to `OC(CCN1CCCCC1)(c1ccccc1)C1CCCCC1` (stereo not given), the Potency result is “inactive”.

As to `Cc1cc(C)c(S(=O)(=O)O)cc1N=Nc1cc(S(=O)(=O)O)c2ccccc2c1O`, the Potency entry is “inactive”.

`CCCCCCCCCCCCCCC1CO1` (stereo not given): the Potency result was “inactive”.

Turning to `CCCCCCc1ccc(N)cc1`, the Potency result was “inactive”.

Regarding `Cc1ccc(C(N)=O)cc1N`, the Potency result was “inactive”.

As for `Cn1c(NCCN(CCO)CCCc2ccc([N+](=O)[O-])cc2)cc(=O)n(C)c1=O`, the Potency result was “inactive”.

On to `Oc1ccc(O)c2c(O)cccc12`, for which the Potency result was “inactive”.

Take `NC(N)=N/N=C/c1c(Cl)cccc1Cl`: the Potency entry was “inactive”.

Consider `CCCC(=O)OCC`, for which the Potency entry was “inactive”.

As for `O=C(O)Cc1cc(I)c(Oc2ccc(O)c(I)c2)c(I)c1`, the Potency entry is “inactive”.

Consider `Cc1ccc(O)c([C@H](CCN(C(C)C)C(C)C)c2ccccc2)c1`, for which the Potency result was “inactive”.

For the compound `C[C@@H](C1=C(CCN(C)C)Cc2ccccc21)c1ccccn1`, the Potency result was “inactive”.

For the compound `O=[N+]([O-])c1cccc(Cl)c1Cl`, the Potency result is “inactive”.

For the compound `CCCCOC(O)CC` (stereo not given), the Potency result was “inactive”.

Turning to `CCOC(=O)CC(=O)c1cc(F)c(Cl)nc1Cl`, the Potency result is “inactive”.

On to `Cc1ncsc1CCO`, for which the Potency entry is “inactive”.

`COCCO`: the Potency entry is “inactive”.

As to `CC(C)(C)c1cc(CCC(=O)OCC(COC(=O)CCc2cc(C(C)(C)C)c(O)c(C(C)(C)C)c2)(COC(=O)CCc2cc(C(C)(C)C)c(O)c(C(C)(C)C)c2)COC(=O)CCc2cc(C(C)(C)C)c(O)c(C(C)(C)C)c2)cc(C(C)(C)C)c1O`, the Potency result is “inactive”.

Consider `CCOC(=S)SSC(=S)OCC`, for which the Potency entry is “inactive”.

Regarding `Nc1nc(CC(=O)O)cs1`, the Potency entry was “inactive”.

`O=C=NC1CCC(CC2CCC(N=C=O)CC2)CC1` (stereo not given): the Potency entry is “inactive”.

Take `C=C(C)C(=O)OCCOc1ccccc1`: the Potency result is “inactive”.

For `Cc1cc(O)ccc1N`, the Potency result was “inactive”.

Take `CC1=CCC(C(C)C)C=C1` (stereo not given): the Potency result was “inactive”.

With `CCOc1ccc2[nH]cc(C(=O)NCc3ccccc3)c(=O)c2n1`, the Potency entry was “inactive”.

`COc1ccc(C(C)=O)cc1`: the Potency result was “inactive”.

As to `N#Cc1c(F)cccc1F`, the Potency result was “inactive”.

With `CC(=O)Nc1ccc(/C=N/NC(N)=S)cc1`, the Potency entry is “inactive”.

With `NC(=S)N/N=C/c1cccnc1`, the Potency entry is “inactive”.

In the case of `O=c1c2ccccc2nnn1CCl`, the Potency result is “inactive”.

For `Nc1cnn([C@@H]2O[C@H](CO)[C@@H](O)[C@H]2O)c(=O)n1`, the Potency entry is “inactive”.

As for `CN1CCN(C2=Nc3cc(Cl)ccc3Nc3ccccc32)CC1`, the Potency entry was “inactive”.

Regarding `S=C(S)NCCNC(=S)S`, the Potency result was “inactive”.

As for `CCCCCCCCCCCCC(=O)O`, the Potency entry is “inactive”.

In the case of `CC(C)c1ccc2c(C(C)C)cc(C(C)C)c(S(=O)(=O)O)c2c1`, the Potency entry was “inactive”.

Regarding `CC(C(=O)O)c1ccc(C(=O)c2ccccc2)s1` (stereo not given), the Potency entry is “inactive”.

As for `CC(C)(C)c1ccc(OCC2CO2)cc1` (stereo not given), the Potency entry was “inactive”.
